This note sets out measurements from PubChem BioAssay.

Assay [1] concerns XIP peptide (Xip251-270) binding. Briefly: small-molecule binders of XIP peptide, primary screen, biochemical, small-molecule microarray, fluorescence 635/667 nm, 0.1 µg/mL protein (AID 1182). Conditions: fluorescent protein binding, 635 nm, higher = more signal, called active from +8 up or from −8 down.
The next assay has as its system XIP peptide (Xip251-270). Briefly: small-molecule binders of XIP peptide, primary screen, biochemical, small-molecule microarray, fluorescence 635/667 nm, 0.5 µg/mL protein (AID 1183). The following applies: small-molecule microarray binding, fluorescence 635 nm; higher = more signal.
The nature of assay [2]: Plasmodium falciparum growth inhibition, primary screen, strain 3D7, DAPI fluorescence, 100 nL (AID 1184).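 Further: parasites grown inside human red blood cells in medium with human serum.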 Conditions: P. falciparum 3D7 growth, 3 d, higher = more signal.
Assay [3] has as its target Homeobox protein Hox-A13 (Mus musculus) (UniProt Q62424). Briefly: inhibitors of HoxA13-DNA binding, primary screen, biochemical, fluorescence polarization, labeled oligonucleotide (AID 1185). Conditions: 15 min, higher = more signal, called active from +8 up or from −8 down.
Assay [4] is described as follows: inhibitors of hydroxyurea-induced Chk1 phosphorylation, primary screen, imaging, HeLa, phospho-Chk1 antibody, percent positive cells (AID 1186). The following applies: hydroxyurea-induced phospho-Chk1 immunofluorescence imaging, higher = more signal.
Assay [5] can be described thus: inhibitors of hydroxyurea-induced Chk1 phosphorylation, primary screen, imaging, HeLa, phospho-Chk1 nuclear intensity (AID 1187). The following applies: hydroxyurea-induced phospho-Chk1 immunofluorescence imaging, higher = more signal.

SMILES strings stand for the structures. Calls of active or inactive are those of the source. Unless noted, how the calls were made is not given here.

Homeobox protein Hox-A13 (Mus musculus), sequence (Q62424 whole entry, looked up): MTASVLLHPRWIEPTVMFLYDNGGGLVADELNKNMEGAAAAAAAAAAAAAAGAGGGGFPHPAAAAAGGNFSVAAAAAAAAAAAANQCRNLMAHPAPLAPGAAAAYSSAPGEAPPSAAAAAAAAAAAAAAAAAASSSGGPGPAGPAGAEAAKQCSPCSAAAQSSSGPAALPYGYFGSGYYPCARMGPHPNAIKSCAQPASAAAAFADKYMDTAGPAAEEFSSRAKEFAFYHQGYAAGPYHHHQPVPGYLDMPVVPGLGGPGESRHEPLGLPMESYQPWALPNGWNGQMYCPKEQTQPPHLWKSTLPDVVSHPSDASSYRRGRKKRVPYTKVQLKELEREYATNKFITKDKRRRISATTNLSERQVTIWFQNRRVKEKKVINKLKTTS

Turning to `COC(=O)[C@@H]1N=C(c2ccc(OCCCO)cc2)O[C@@H]1c1ccccc1`, the composite z-score is 0.178 (inactive) in assay [1] and 0.759 in the assay on XIP peptide (Xip251-270). Besides, the z-score is -0.641 in assay [2], -4.34 (inactive) in assay [3], -0.4 (inactive) in assay [4] and -0.301 (inactive) in assay [5].

For `CCCC1(C(=O)OC)C=C2C(=C(C)C(=O)C2C)CN1` (stereo not drawn), the results for the composite z-score (in assay [1]; with XIP peptide (Xip251-270)) were -1.06 (inactive) and -0.527, respectively. Further, the z-score is 0.43 in assay [2], -4.88 (inactive) in assay [3], 0.779 (inactive) in assay [4] and 0.909 (inactive) in assay [5].

As for `Oc1ccc2cc[n+](Cc3cc4c(cc3Br)OCO4)cc2c1`, the composite z-score is 0.425 (inactive) in assay [1] and 0.135 in the assay on XIP peptide (Xip251-270). Besides, the z-score is 0.0298 in assay [2], -8.63 (active) in assay [3], 0.12 (inactive) in assay [4] and 0.225 (inactive) in assay [5].

Regarding `COc1cc(OC)c(C(O)C2C=CC3C(=O)N(Cc4ccccc4)C(=O)C3N2n2cnnc2)cc1Br` (stereo not drawn), the composite z-score is 0.236 (inactive) in assay [1] and 0.0481 in the assay with XIP peptide (Xip251-270). The z-score in assay [2] is -0.976; in assay [3], 0.767 (inactive); in assay [4] it was 0.0176 (inactive); in assay [5], 0.301 (inactive).

Take `O=C(O)[C@@H]1[C@@H]2C(=O)N(c3ccccc3)C(=O)[C@@H]2C[C@@H]1Sc1ccccc1`: the composite z-score is -0.213 (inactive) in assay [1] and 0.463 in the assay with XIP peptide (Xip251-270). Moreover, the z-score is 0.0183 in assay [2], -2.65 (inactive) in assay [3], 0.701 (inactive) in assay [4] and -0.162 (inactive) in assay [5].

With `CC(C)N1CC=CC23O[C@@H]4C=CCCOC(=O)C4[C@H]2C(=O)N(CCCO)[C@@H]3C1=O` (stereo partly drawn), the composite z-score is 0.431 (inactive) in assay [1] and 0.598 in the assay with XIP peptide (Xip251-270). The z-score was -2.07 in assay [2], -4.97 (inactive) in assay [3], -0.0561 (inactive) in assay [4] and -0.12 (inactive) in assay [5].

As for `CC1CC/C=C\[C@H]2OC34C=CCN(C(C)(C)C)C(=O)[C@H]3N(CCCCCO)C(=O)[C@@H]4C2C(=O)O1` (stereo partly drawn), the composite z-score in assay [1] was 0.28 (inactive); with XIP peptide (Xip251-270) it was -0.48. In addition, the z-score in assay [2] is -0.375; in assay [3] it was -4.58 (inactive); in assay [4], 0.139 (inactive); in assay [5], 0.408 (inactive).

Take `COCCOC(=O)N1C(=O)[C@@]2(c3cc(C#CCCO)ccc31)[C@H](c1ccc(OCCO)cc1)N1[C@H](c3ccccc3)[C@H](c3ccccc3)OC(=O)[C@H]1[C@@H]2C(=O)Nc1nc2ccccc2s1`: the composite z-score in assay [1] was 0.514 (inactive); in the assay with XIP peptide (Xip251-270), 0.509. For the same compound, the z-score was 0.335 in assay [2], 0.838 (inactive) in assay [3], -0.0639 (inactive) in assay [4] and -0.355 (inactive) in assay [5].

As to `Cc1ccc(N2C(=O)c3ccccc3[C@@H](C(=O)NCCCN(C)C)[C@@H]2c2ccc(CO)cc2)nc1`, the composite z-score in assay [1] was 1.9 (inactive); with XIP peptide (Xip251-270) it was 0.148. For the same compound, the z-score in assay [2] was -0.235; in assay [3] it was -2.34 (inactive); in assay [4] it was 0.026 (inactive); in assay [5], -0.303 (inactive).

Regarding `CC#CCO[Si](C#Cc1ccccc1)(C(C)C)C(C)C`, the composite z-score was 0.0308 (inactive) in assay [1] and -0.654 with XIP peptide (Xip251-270). Besides, the z-score in assay [2] was -0.916; in assay [3] it was -1.19 (inactive); in assay [4] it was 0.988 (inactive); in assay [5] it was 0.598 (inactive).

As to `C=CCC(OC(C)=O)[C@@H]1[C@@H](N(Cc2cccc3ccccc23)C(=O)Cc2ccc(F)cc2)c2cc(OCCCO)ccc2N1C(=O)c1ccc2ccccc2c1` (stereo partly drawn), the composite z-score in assay [1] is -1.12 (inactive); in the assay with XIP peptide (Xip251-270), -0.277. Further, the z-score in assay [2] is -1.85; in assay [3] it was -1.39 (inactive); in assay [4], -0.457 (inactive); in assay [5] it was -0.395 (inactive).

Regarding `CCCN1C(=O)[C@]2(Cc3ccccc31)N=C(c1ccc(OCCCO)cc1)O[C@@H]2c1ccccc1`, the composite z-score in assay [1] is -0.0074 (inactive); with XIP peptide (Xip251-270), 0.763. Besides, the z-score in assay [2] is -2.32; in assay [3], -6.66 (inactive); in assay [4], 0.0183 (inactive); in assay [5], 0.825 (inactive).

On to `COc1ccc([Si](C)(C)[C@@H]2[C@@H](CCO)O[C@]3(C(=O)N(Cc4ccccc4)c4ccc(N5C(=O)c6cccc7cccc5c67)cc43)[C@H]2C)cc1`, for which the composite z-score in assay [1] is 0.533 (inactive); in the assay on XIP peptide (Xip251-270), 0.541. Also, the z-score was -2.76 in assay [2], -0.268 (inactive) in assay [3], -0.991 (inactive) in assay [4] and -0.379 (inactive) in assay [5].

For the compound `CCOC(=O)C[C@H]1[C@H](OC(=O)c2cc3ccccc3oc2=O)[C@@H](NC(=O)CC(C)C)c2cc(OCCCO)ccc2N1C(=O)c1ccc2ccccc2n1`, the figures for the composite z-score (in assay [1]; in the assay with XIP peptide (Xip251-270)) were 2.46 (inactive) and 0.46, respectively. Further, the z-score in assay [2] was -0.533; in assay [3], -4.43 (inactive); in assay [4], -0.121 (inactive); in assay [5], -0.507 (inactive).

`CC(C)(C)OC(=O)COc1cccc(C(=O)CCN2CCOCC2)c1`: the composite z-score was 0.123 (inactive) in assay [1] and 0.248 in the assay on XIP peptide (Xip251-270). The z-score was -0.367 in assay [2], -1.11 (inactive) in assay [3], -0.118 (inactive) in assay [4] and 0.0155 (inactive) in assay [5].

Regarding `C=C(/C(=C/C[C@H](OC(=O)c1ccncc1)c1ccc(CO)o1)c1cnc2ccccc2c1)C(C)C`, the composite z-score in assay [1] was 0.276 (inactive); in the assay with XIP peptide (Xip251-270), 0.647. Further, the z-score in assay [2] was -0.137; in assay [3], -5.42 (inactive); in assay [4], -0.282 (inactive); in assay [5] it was -0.39 (inactive).

For `COC(=O)c1c(CC[C@@H](CO)NC(=O)N2CCC[C@H]2Cn2cc(C3(O)CCCCC3)nn2)oc(C(C)=O)c1C(=O)OC`, the values for the composite z-score (in assay [1]; in the assay on XIP peptide (Xip251-270)) were 0.812 (inactive) and 0.499, respectively. Moreover, the z-score in assay [2] is -0.373; in assay [3], -4.77 (inactive); in assay [4] it was -0.125 (inactive); in assay [5], -0.0208 (inactive).

Take `CC1CC/C=C\[C@H]2OC34C=CCN(C(C)C)C(=O)[C@H]3N(CCO)C(=O)[C@@H]4C2C(=O)O1` (stereo partly drawn): the composite z-score is -0.319 (inactive) in assay [1] and -0.472 in the assay on XIP peptide (Xip251-270). Besides, the z-score in assay [2] was -1.22; in assay [3], -2.91 (inactive); in assay [4], 0.147 (inactive); in assay [5] it was 0.0498 (inactive).
